Source: PubChem
Nrf2 activator: Nrf2 pathway activation; Potency, µM (titrated, usually from 46.1 µM), for the others: at the top dose activation, hits mostly activators; 410,000 compounds, 0.31% hits; AID 624171; AREc32 ARE-luciferase reporter (MCF7-derived line), luminescence, 24 h; further: % of control where 0% means no effect; nearly all actives have a fitted effect of over 65% in size
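AREc32 cells carrying an ARE-driven firefly luciferase reporter were seeded at 1000 cells/well in OPTI-MEM with 5% FBS, then exposed to compound for 24 hr at 37 deg C. Luminescence was read with Steady-Glo after 30 min at RT.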
TGFb inhibitor: blocks TGF-b signaling; HepG2 CAGA-GFP TGF-b/SMAD3 reporter, GFP fluorescence, 18 h; TGF-beta stimulated, 500 pg/mL final; Potency, µM (top dose mostly 46.1 µM), inactives show top-dose activity, negative = inhibition, actives largely listed as inhibitors; 410,000 compounds, 1.2% hits; AID 588855; further: on the % scale 0 is the no-effect control and ±100 the full control effect; nearly all actives have a fitted effect of over 65% in size
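TGF-beta reporter screen: HEPG2 CAGA-GFP, 1% FBS, 500 pg/mL TGF-beta final, 18 h; per-cell GFP summed per well; curves fitted and categorized by class.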
A549 tox: A549 cytotoxicity, counter-screen for Nrf2 inhibitors. A549 ARE-Fluc cells, CellTiter-Fluor viability, 18-24 h. Potency, µM (highest dose often 46 µM), inactives show at the top dose activity change, negative = cytotoxicity, usual class: inhibitors. 390,000 compounds, 0.16% hits. AID 504648; further: on the % scale 0 is the no-effect control and ±100 the full control effect
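Cytotoxicity counterscreen: CellTiter-Fluor fluorescence was measured in A549 ARE_Fluc cells after 18-24 h of compound exposure in a concentration series. The subsequent BugLite luminescent read reports ARE-luciferase activity.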
HepG2 viability: HepG2 cytotoxicity, counter-screen for TGF-b inhibitors; HepG2 CAGA-GFP viability, ATP luminescence, 18 h; Potency, µM (doses to about 46.1 µM), for the others: at the top dose activity change, negative = cytotoxicity, actives largely listed as cytotoxic; 410,000 compounds, 0.76% hits
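CellTiter-Glo luminescence gave cytotoxicity after 18 hours at 37 degrees C. The cells were HepG2 CAGA-GFP in 1% FBS DMEM, stimulated with 500 pg/mL TGF-beta after compound addition. %Activity was normalised to no-cell wells (complete cell-killing) and DMSO (no toxicity), and curves were fitted and classified.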
Nrf2 inh: Nrf2 pathway inhibition; A549 ARE-Fluc reporter, luciferase luminescence, 18-24 h; Potency, µM (doses to about 46 µM), for the others: at the top dose activity change, negative = inhibition, hits mostly inhibitors; 360,000 compounds, 2.1% hits; AID 504444; further: on the % scale 0 is the no-effect control and ±100 the full control effect; nearly all actives have a fitted effect of over 60% in size
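Nrf2 function is reported as luminescence of an ARE-controlled luciferase in A549 cells. Compounds were tested at several concentrations, and a CellTiter-Fluor read on the same wells flagged cytotoxicity.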
Active calls of the source: *; ? = inconclusive; . = no result given; [ ] = dose if it differs, or a comment. This is a sample that favours compounds with a hit; in the whole collection about 3.6% have one here. The call rests on the fitted dose curve; in most records, active means well fitted curve in the direction sought with a large enough effect; inconclusive means small, poorly fitted or top-dose-only effect, or another doubt; inactive means no such curve, though single readings can be large; an effect the other way counts as inactive or inconclusive. Potency means the concentration at half of the fitted maximal effect.

SMILES | Nrf2 activator | TGFb inhibitor | A549 tox | HepG2 viability | Nrf2 inh
Cc1ccc(/C(N)=N/OC(=O)c2cccs2)cc1 | ? | -9.6% | -2.3% | -8.2% | ?
Cc1cccc(C)c1NC(=O)N1CCN(c2nc3ccccc3s2)CC1 | 0.6% | -7.1% | -18.0% | -18.5% | 4.61µM*
O=C(Nn1cnnc1)C1CCCN1S(=O)(=O)c1ccc(F)cc1 (configuration not stated) | 0.1% | -17.4% | -0.9% | 4.4% | 4.4%
Nc1cc(S(=O)(=O)Nc2ccc(Cl)cc2)ccc1N1CCOCC1 | 0.4% | ? | -9.4% | -12.4% | 16.4µM*
N/C(=N\OC(=O)c1cccc(Br)c1)c1ccc(Br)cc1 | ? | -3.5% | -0.2% | -14.6% | 26.1%
CC(=O)c1c(C)[nH]c(C(=O)OCC(=O)Nc2ccc(C)cc2[N+](=O)[O-])c1C | 8.3% | -10.2% | -17.2% | -7.7% | 5.8µM*
Fc1ccc(C2CCNCC2COc2ccc3c(c2)OCO3)cc1 (configuration not stated) | 2.7% | ? | -13.2% | 11.2µM* | -1.5%
Cc1occc1C(=O)N/N=C/c1ccc(OCc2ccccc2)cc1 | -0.5% | ? | -5.9% | -34.0% | -3.4%
CC1CC(=O)N(CC(=O)Nc2ccc(F)cc2)c2ccccc2S1(=O)=O (configuration not stated) | -0.5% | 4.5% | -1.9% | -13.0% | -18.2%
NC(Cc1ccc(C(F)(F)F)cc1)c1csc(Nc2ccccn2)n1 (configuration not stated) | 3.9% | -6.0% | . | -41.8% | .
C=CCNc1sc(C(=O)C2CC2)c(N)c1C#N | 18.7% | 32.6% | -6.1% | 7.5% | .
COc1ccccc1NC(=S)N(Cc1ccccc1)Cc1ccccn1 | -1.4% | 3.4% | 0.8% | -22.3% | ?
Cc1cccc(N=C2NN=C(c3ccccc3F)CS2)c1C | -0.1% | 15.4% | 7.5% | -15.4% | 153.9%
Cc1sc(NC(=O)COc2ccc(C(C)(C)C)cc2)c(C(=O)OC(C)C)c1C | 0.3% | -25.2% | -1.1% | -0.4% | -2.8%
O=C1CCC[C@@H]2C[C@@]3(C[C@@H]4CCN1[C@H]24)Nc1cc(Cl)c(Cl)cc1NC3=NCc1ccccc1 | 10.2% | 11.2µM* | -16.5% | -31.5% | ?
Nc1ccc(Cn2ccc3c4c(N)nc(N)nc4ccc32)cc1 | 16.9% | ? | -15.4% | -98.6% | 0.82µM*
CC(C)CSc1nc2c(c(=O)[nH]c(=O)n2C)n1CCc1ccccc1 | -0.6% | -6.8% | 4.8% | -13.4% | .
CCCOc1ccc(C2C(C(=O)c3cc4ccccc4o3)=C(O)C(=O)N2c2cc(C)on2)cc1 (configuration not stated) | -0.2% | -0.8% | 20.6µM* | 10.0% | ?
CC(=NNC(=S)N1CCCCC1)c1cccc(C)n1 | ? | 0.355µM* | ? | -52.7% | ?
C[C@H]1CN([C@@H](C)CO)S(=O)(=O)c2ccc(Br)cc2O[C@H]1CN(C)Cc1ccccc1F | 1.3% | 15.8µM* | . | -59.8% | .
Cc1[nH]c2ccccc2c1/C=C/c1ccnc2ccccc12 | . | 12.6µM* | . | -110.0% | .
CCc1nnc(NC(=O)c2nc(S(=O)(=O)Cc3cccc(C)c3)ncc2Cl)s1 | -2.5% | 11.2µM* | ? | 22.4µM* | 23.1µM*
O=c1c2ccccc2c(C=Nc2ccccc2O)c(O)n1-c1nccs1 | 3.3% | 68.1% | -14.3% | -3.1% | ?
NC1=C(Cl)C(=O)c2ccc(S(N)(=O)=O)cc2C1=O | -3.7% | ? | 5.8µM* | 0.562µM* | 3.26µM*
CN(c1ccccc1)S(=O)(=O)c1cccc(NC(=O)c2nn(C)c(=O)c3ccccc23)c1 | 2.0% | -27.5% | -2.0% | -22.5% | 23.1µM*
SMILES | Nrf2 activator | TGFb inhibitor | A549 tox | HepG2 viability | Nrf2 inh
Cc1ccsc1C(=O)N/N=C/c1ccc2c(c1)OCO2 | 0.0% | -18.3% | 6.7% | 5.62µM* | ?
O=C(Nc1ccncc1)C1CCCN(S(=O)(=O)c2cccc3cccnc23)C1 (configuration not stated) | -1.5% | -15.7% | 0.3% | -2.5% | ?
CN(Cc1nc2ccccc2n1C)S(=O)(=O)c1ccc(F)cc1 | 0.0% | 5.9% | 3.4% | 3.0% | .
c1ccc2c(c1)CNc1ccccc1C2 | 0.5% | 17.5% | -1.6% | -12.0% | 1.7%
Cc1ccc(C(=O)NCCc2csc(C)n2)cc1 | -0.7% | 2.3% | 2.0% | 3.1% | ?
COc1ccccc1-c1nnc(SCC(=O)NCc2c(C)c(Cl)cc(C(C)C)c2O)o1 | 0.3% | 17.8µM* | 0.3% | -101.5% | 0.4%
COc1ccc2sc(N(CCCN(C)C)C(=O)c3ccc(S(=O)(=O)N4CCCc5ccccc54)cc3)nc2c1 | 6.4% | 22.4µM* | ? | 11.2µM* | 6.2%
O=C(CN1C2=NCCCN2c2ccccc21)c1ccc([N+](=O)[O-])cc1 | -0.6% | ? | -9.7% | 15.8µM* | ?
CC1CC2C3CCC4=CC(=O)CCC4(C)C3CCC2(C)C1(O)C(=O)CO (configuration not stated) | 4.3% | 24.9% | -4.5% | 4.6% | 0.651µM*
CCOc1ccc(-c2cn3c(n2)sc2cc(C(=O)NCCCN(CC)CC)ccc23)cc1 | 6.0% | ? | 6.4% | 10µM* | 12.2%
CN(c1ccccc1)S(=O)(=O)c1nnc(NC(=O)COc2ccccc2)s1 | -0.3% | -0.5% | -4.5% | 3.7% | -11.6%
Cc1cccc(N2CCN(CCCNC(=O)C3CCCN(c4ncnc5c4nc4n5CCCCC4)C3)CC2C)c1 (configuration not stated) | 0.1% | ? | ? | -20.8% | ?
O=C(N/N=C/c1ccc2c(c1)OCO2)c1ccccn1 | -1.2% | 0.5% | 1.5% | 7.08µM* | ?
COCCN1CC(CNC(=O)c2cc(COc3ccc(C)c(C)c3)on2)CC1=O (configuration not stated) | -1.3% | -3.0% | 3.7% | -1.2% | -1.8%
CCCN1CCN(CCCNC(=O)c2ccc3c(c2)sc2nc(-c4ccc(OCC)cc4)cn23)CC1 | 8.1% | 28.2% | -11.0% | -27.4% | ?
Cc1ccc(NC2=C(NCCO)C(=O)c3ccccc3C2=O)cc1 | 0.6% | ? | ? | -21.5% | ?
Cc1csc(NC(=O)c2cc(-c3ccccc3)nc3ccccc23)n1 | 0.4% | -4.7% | -25.2% | -7.5% | ?
CCOC(=O)Cc1csc(NC(=O)c2cc3c(s2)CCCC3)n1 | 2.7% | -16.1% | -0.7% | -39.7% | .
COc1ccc(C(=O)NN/C=C/C(=O)c2ccc(Br)cc2)cc1 | 7.8% | ? | . | -29.1% | .
COc1ccc(O)c(/C=N/NC(=O)c2ccc(CSc3nc(C)cc(C)n3)cc2)c1 | 4.2% | ? | -12.7% | -37.0% | 9.2µM*
CCN=c1scc(-c2cccs2)n1/N=C/c1cc(OC)ccc1O | 5.3% | 12.6µM* | -15.6% | -42.7% | 10.0%
